Sampled rows, rich in hits. Any-hit rate of the full collection: about 3.9%.
MazEF act = increases E. coli MazEF RNase cleavage of RNA. AID 504720. P0AE70. FAM/BHQ RNA-DNA oligo cleavage fluorescence, 5 h. 0.32% of 350,000 active. activation, % at 20 µM; in the data active = activation above about 50%
Target sequence (P0AE70 whole entry, looked up): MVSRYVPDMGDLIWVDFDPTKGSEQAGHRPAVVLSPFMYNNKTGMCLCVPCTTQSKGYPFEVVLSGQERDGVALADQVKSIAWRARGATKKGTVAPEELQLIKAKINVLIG
BH1578 lux ind = induces V. cholerae light production without autoinducers; activation, % at 18.7 µM; 0.16% of 350,000 active; V. cholerae BH1578 lux reporter, luminescence, 6 h; in the data active = activation mostly above about 9.7%, no sharp cut-off; inconclusive = no clear call, values can overlap the other calls; inactive = mostly below about 3.7%
BoNT-F LC inh = blocks Botulinum neurotoxin F light chain protease; Multiplex microsphere protease cleavage assay, flow cytometry; AID 588497; 0.22% of 360,000 active; inhibition, % at 10 µM; in the data active = inhibition above about 35%, passing the limit was not always enough; inconclusive = no clear call, values can overlap the other calls; also: plate controls were buffer without enzyme for full effect and enzyme alone for no effect
BoNT-A LC inh2 = BoNT A light chain protease inhibition. multiplex microsphere protease substrate cleavage, flow cytometry. inhibition, % at 10 µM. 0.17% of 360,000 active. AID 588499; also: plate controls were buffer without enzyme for full effect and enzyme alone for no effect
Bead autofluor = compound fluorescence in toxin protease inhibitor counterscreen; fluorescence intensity (test concentration not listed); compound autofluorescence counterscreen, microsphere flow cytometry; hits give high values; 3.1% of 360,000 active; in the data active = fluorescence intensity above about 16000; inconclusive = no clear call, values can overlap the other calls
Anthrax LF prot = inhibitors of Bacillus anthracis lethal factor protease; multiplex microsphere protease cleavage assay, LF; AID 588501; 0.12% of 360,000 active; inhibition, % at 10 µM; also: plate controls were buffer without enzyme for full effect and enzyme alone for no effect
An asterisk follows results filed as active; i = inactive; ? = inconclusive; nt = no result shown. Rule as the data show it, unless noted: active = inhibition above about 30%; inconclusive = no clear call, values can overlap the other calls; inactive = below that.

SMILES	MazEF act	BH1578 lux ind	BoNT-F LC inh	BoNT-A LC inh2	Bead autofluor	Anthrax LF prot
CCCCOc1ccc(-c2nc(SCC(N)=O)n[nH]2)cc1	3	3	-1	0	20074*	-4
O=C(CN1CCc2ccccc2C1)Nc1ccccc1N1CCCCCC1	-10	0	-3	0	23403*	-3
C=CCOc1c(OC)cc(/C=N/Nc2cccc(C(=O)O)c2)c(Br)c1Br	-2	-3	5	0	1955	0
O=C(O)c1oc2ccccc2c1-n1cccc1	1	i	-2	-2	16703*	-4
CCOC(=O)c1ccc[n+](CC(=O)Nc2cc(C(F)(F)F)ccc2Cl)c1	1	1	10	26	4629	12
CCn1c(Cc2ccccc2)nnc1SCC(=O)OC(C)C	-1	-1	7	7	21705*	3
CN(C)C(=O)CCC(=O)N1CCCC(C(=O)c2ccc(C(F)(F)F)cc2)C1 (centres undefined)	-30	0	-26	-2	3969	-5
CC(=O)NS(=O)(=O)c1ccc(NC(=O)CSc2ccc(C)cc2)cc1	-9	i	0	-1	4530	-3
CCC(=O)N1Cc2cc(C(=O)Nc3nccs3)nc(-c3cccc(-c4ccccc4OC)c3)c2[C@H]1CCO	nt	nt	-12	0	5727	2
CCOC(=O)C1C(=O)NC(N2CCN(c3ccccc3)CC2)=NC1c1ccccc1 (centres undefined)	0	0	-2	-2	23474*	1
O=C(Nc1ccon1)c1cc2ccccc2oc1=O	-10	0	-2	-1	20901*	-2
COc1ccc(S(=O)(=O)N(C)CC(=O)NCCN2CCOCC2)cc1Cl	5	0	7	-1	3904	3
N#Cc1ccccc1S(=O)(=O)N1CCN(CC(=O)Nc2ccccc2C(=O)NC2CC2)CC1	2	i	-7	0	3641	-7
CCCCn1cnc2c(SCc3ccc(Br)cc3)nc(N)nc21	1	i	-1	0	3794	-3
COc1ccc(-c2cn3c(C)c(C(=O)NC(C)C)sc3n2)cc1	1	-12	-2	-1	23094*	-8
COc1ccc(-c2nnc(SCC(=O)/C(C#N)=C(\C)N)o2)cc1	24	i	-2	?	24309*	0
CCC(Oc1ccc(C)c(C)c1)C(=O)O (centres undefined)	5	i	-1	0	16400*	4
Cc1cc(/C=C2/C(=O)NC(=O)N(c3ccc(Br)cc3)C2=O)c(C)n1C	20	-1	nt	nt	nt	nt
COc1ccccc1-c1nnc2n1N=C(c1ccc(O)c(O)c1)CS2	5	-3	-2	1	15681	-3
CC(C)C(CCNC(=O)CN1C(=O)c2ccccc2C1=O)c1ccco1 (centres undefined)	-6	-6	-3	1	5593	1
COC(=O)c1nn(-c2ccc(OC)cc2)c(=O)cc1Oc1cccc(Cl)c1	4	3	-4	?	20164*	0
CSc1ccc(OC2(C)CCN(Cc3ccc4c(c3)OCCO4)C2)cc1 (centres undefined)	nt	-6	-12	-1	4104	-8
Cc1nc2ncnn2c(C)c1CCC(=O)N1CCOCC1	-1	6	5	2	22539*	-5
O=C1CC2(CCN(C(=O)c3cccc([N+](=O)[O-])c3)CC2)Oc2ccccc21	0	i	-5	1	5208	0
CCOc1ccc(-c2nn(-c3ccccc3)cc2/C=C2\SC(=S)N(Cc3ccco3)C2=O)cc1	-41	0	6	37*	2009	14
SMILES	MazEF act	BH1578 lux ind	BoNT-F LC inh	BoNT-A LC inh2	Bead autofluor	Anthrax LF prot
O=[N+]([O-])c1cc(F)c(N2CCCCCC2)cc1N1CCNCC1	10	-1	-19	0	2519	-4
Cn1ccnc1Sc1nnnn1-c1ccccc1	4	0	-3	-1	20712*	0
COc1ccc(C2C(Oc3ccccc3)C(=O)N2c2cc(C)ccc2C)cc1OC (centres undefined)	4	i	-3	-1	20605*	-11
CCC(C)NC(=O)COc1ccc(Br)c(C)c1 (centres undefined)	-2	0	-3	-1	20456*	-4
COc1cc(S(=O)(=O)NC2CCCC2)ccc1F	5	0	-2	-1	16811*	0
O=C(CSc1nnc(-c2cnccn2)n1Cc1ccco1)c1ccc(Cl)cc1	0	0	-1	0	9952	-10
COc1cc2nc(SCc3ccc(F)cc3)n(Cc3cccs3)c(=N)c2cc1OC	-5	-4	-3	?	20501*	-1
N[C@@H](Cc1cnc[nH]1)C(=O)Nc1ccc2ccccc2c1	2	0	-4	-2	5162	-9
CCOc1ccc(NC(=O)c2nnn(CC(=O)Nc3ccccc3OC)c2N)cc1	-1	-8	36*	1	4588	0
O=C(C1CC1)N1CCC(C(O)(c2ccccc2)c2ccccc2)CC1	4	3	4	?	21864*	-2
O=C(OCC(=O)N1CCOCC1)c1ccc(Cl)nc1	3	0	3	1	22562*	-4
O=C(CSc1nnc(-c2ccc(Br)cc2)o1)Nc1cccc2ccccc12	-33	1	2	2	23146*	0
CCc1nnc(NC(=O)CSc2ncnc3scc(-c4ccc(C)cc4)c23)s1	86*	0	-3	1	5072	-2
CC1CN(C2CCN(S(=O)(=O)c3ccccc3)CC2)CC(C)O1 (centres undefined)	-9	0	0	4	7570	4
Cc1ccc(C(C)C)cc1OCCOCCN1CCCC1	92*	-1	-30	-1	4992	-9
Cc1cc(=O)[nH]c(SC/C=C/c2ccccc2)n1	-5	i	-8	-7	17675*	-5
NC(=O)C1CCN(c2nc3c(S(=O)(=O)c4ccccc4)nnn3c3ccccc23)CC1	0	0	6	0	5268	1
COc1cc(CN2C(=O)NC(=O)C3(Cc4cc(C)ccc4N(C)C3)C2=O)cc(OC)c1 (centres undefined)	-10	i	-2	0	22009*	-2
CC1=C(C(=O)OC(C)C)C(c2cccs2)N2C(=O)CCSC2=N1 (centres undefined)	3	i	-8	-5	25343*	-2
O=C(CN1CCNCC1)NCCSc1ccc(Cl)cc1	3	-1	-3	0	2726	-2
Cc1ccccc1-c1nc(CN2CCC(C(=O)NCCCN3CCCC3)CC2)c(C)o1	8	-3	-8	-2	17690*	-6
CN(c1ccccc1)S(=O)(=O)c1cccc(NC(=O)CN2CCCc3ccccc32)c1	-5	0	-8	0	20032*	-10
O=C1/C(=C\c2ccccn2)SC(=S)N1Nc1ncc(C(F)(F)F)cc1Cl	4	0	3	2	22887*	0
CC(C)CC(=O)NC1(C(F)(F)F)C(=O)N(Cc2ccccc2)C2=C1C(=O)CC(C)(C)C2 (centres undefined)	12	i	4	2	21893*	-3
Cc1ccc(NC(=O)c2cccc(N3C(=O)C4C5CCC(C5)C4C3=O)c2)c(C)c1 (centres undefined)	3	i	1	0	2470	0

Compound activity: PubChem, several laboratories
